# In the library only some 3.2% were active in any assay of this set; here they are far more common.
# AMA1 RON2 block = AMA1-RON2 (P. falciparum) interaction inhibition. AlphaScreen AMA1-biotinylated RON2 peptide binding. Potency, µM (titrated, usually from 58.2 µM), inactives show top-dose activity change, negative = inhibition, usual class: inhibitors. 360,000 tested, 0.2% active. AID 720542;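 further: 0% = vehicle wells and -100% = peptide control; nearly all actives have a fitted effect of over 45% in size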
#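 AMA1 (3D7) with his tag at 25 nM final met compounds first, then biotinylated RON2 peptide at 25 nM; detection used donor plus acceptor beads, 10 µg/mL apiece, read by AlphaScreen after 30 min at room temperature.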
# AmpC inh no detg = AmpC beta-lactamase inhibition without detergent; P00811; AmpC nitrocefin hydrolysis, absorbance 480 nm, 0.0001% Triton; Potency, µM (titrated, usually from 57.1 µM), for the others: at the highest dose activity change, negative = inhibition, actives largely listed as inhibitors; 330,000 tested, 0.52% active; AID 485341;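 further: plate controls were no compound for no effect and no enzyme for full effect; nearly all actives have a fitted effect of over 20% in size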
# Target sequence (P00811 whole entry, looked up): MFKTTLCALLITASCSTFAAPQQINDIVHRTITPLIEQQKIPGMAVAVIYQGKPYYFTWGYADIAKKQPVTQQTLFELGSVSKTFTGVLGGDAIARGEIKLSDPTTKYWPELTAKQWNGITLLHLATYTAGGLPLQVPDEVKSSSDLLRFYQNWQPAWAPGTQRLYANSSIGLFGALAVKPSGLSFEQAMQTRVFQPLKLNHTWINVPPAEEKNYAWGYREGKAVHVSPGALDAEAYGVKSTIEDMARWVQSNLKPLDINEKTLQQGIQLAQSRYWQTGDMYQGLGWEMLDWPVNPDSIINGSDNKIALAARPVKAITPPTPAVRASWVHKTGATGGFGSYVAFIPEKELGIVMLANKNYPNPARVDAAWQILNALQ
#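 20 mM phosphate pH 7.0 + 0.01% (detergent screen) or 0.0001% Triton X-100; 5.3 nM AmpC reagent; cpd preinc 15 min RT; nitrocefin (800 uM stock) to start; A480 q20 s × 4 min; Activity was normalised to no-enzyme and no-compound control wells.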
# Sm TGR inh = inhibitors of Schistosoma mansoni thioredoxin glutathione reductase. Q962Y6. purified TGR, DTNB reduction, TNB absorbance 405 nm. Potency, µM (doses to about 114 µM), without a hit: top-dose activity change, negative = inhibition, usual class: inhibitors. 360,000 tested, 3% active; further: nearly all actives have a fitted effect of over 60% in size
#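 First, TGR (20 nM dispensed) and NADPH were mixed with compound. Second, a 15 min room-temperature incubation followed. Third, further NADPH and then DTNB were added to start the reaction. Finally, TNB absorbance was monitored kinetically.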
# AmpC inh detg = blocks E. coli AmpC beta-lactamase in detergent assay. AmpC hydrolysis of nitrocefin, absorbance 480 nm, 0.01% Triton. Potency, µM (titrated, usually from 114 µM), without a hit: top-dose activity change, negative = inhibition, actives largely listed as inhibitors. 370,000 tested, 0.041% active;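 further: 0% = no-compound wells and -100% = no-enzyme wells; nearly all actives have a fitted effect of over 25% in size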
#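 20 mM phosphate pH 7.0 + 0.01% (detergent screen) or 0.0001% Triton X-100; 5.3 nM AmpC reagent; cpd preinc 15 min RT; nitrocefin (800 uM stock) to start; A480 q20 s × 4 min; Activity was normalised to no-enzyme and no-compound control wells.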
# RE007 growth inh = less growth of the S. pombe RE007 Vpr strain | S. pombe RE007 Vpr strain, BacTiter-Glo ATP luminescence, 24 h | Potency, µM (highest dose often 92.2 µM), inactives show at the highest dose activity change, negative = less growth, actives largely listed as inhibitors | 360,000 tested, 0.21% active | AID 651644; active means well fitted falling curve with a large enough effect; inconclusive means small, poorly fitted or top-dose-only effect; inactive means no such curve, though single readings can be large or run the other way; further: nearly all actives have a fitted effect of over 50% in size
#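 Fission yeast RE007 carrying one integrated HIV-1 vpr copy, seeded at OD 0.01 in PMG+AL medium with 23 nL pinned compound. Grown 24 h at 30 degrees; viability read by BacTiter-Glo luminescence after 5 min.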
# An asterisk follows results filed as active; ? = inconclusive; / = not tested or not shown; [ ] = remark or other dose. Unless noted, the call rests on the fitted dose curve; in most records, active means well fitted curve in the direction sought with a large enough effect; inconclusive means small, poorly fitted or top-dose-only effect, or another doubt; inactive means no such curve, though single readings can be large; an effect the other way counts as inactive or inconclusive. Unless noted, on the % scale 0 is the no-effect control and ±100 the full control effect; potency means the concentration at half of the fitted maximal effect.
SMILES,AMA1 RON2 block,AmpC inh no detg,Sm TGR inh,AmpC inh detg,RE007 growth inh
COc1ccccc1NC(=O)CCCC(=O)OCC(=O)c1ccc(F)cc1,-5%,18%,-4%,-1%,-11%
CC(C)Nc1ccc(Nc2ccccc2)cc1,?,-33%,8.9µM*,?,?
O=C(NCCO)c1ccc2nc(-c3ccco3)c(-c3ccco3)nc2c1,?,-7%,1.8µM*,2%,-19%
CP(=O)(Nc1cc(Cl)ccc1Cl)c1nc2c(s1)CCCC2 (centres undefined),-8%,30%,8.9µM*,-12%,19%
CCOC(=O)c1cc(-c2ccco2)nn1-c1ccc(C)cc1,-26%,-11%,14µM*,6%,9%
O=S(=O)(NCCc1ccccc1)c1ccc(N2CCCCS2(=O)=O)cc1,/,/,5%,3%,/
Cc1ccc(C2=NN(CCC(=O)NCCc3cccc(C)c3)C(=O)CC2)cc1,/,/,18%,-9%,/
Cc1cc(=O)oc2cc(OCC(=O)N3CCN(C(C)c4ccccc4)CC3)c(Cl)cc12 (centres undefined),-4%,146%,-1%,-5%,-18%
COc1ccc2c(c1)CC/C(=C/c1ccncc1)C2=O,-19%,-8%,4%,?,?
COc1cc(Cl)c(NS(=O)(=O)c2ccc3c(c2)CC(C)N3C(=O)C2CCC2)c(OC)c1 (centres undefined),/,/,20%,20%,/
COc1ccccc1CNC(=O)CN1C(=O)CCn2nc(-c3ccccc3)cc21,/,/,4%,27%,/
COc1cc(OC)c(Nc2ncnc3onc(-c4cccc(Cl)c4)c23)cc1Cl,/,/,-1%,-5%,/
S=c1[nH]c(-c2ccccc2)cn1/N=C/c1cccc2ccccc12,47%,2.5µM*,-15%,-1%,0%
O=c1ccc2[n+]([O-])c3ccc(O)cc3oc-2c1,3%,-31%,2.2µM*,0%,0%
CCOC(=O)C1=C(N)OC(C)=C(C#N)C1c1ccco1 (centres undefined),27%,-11%,-23%,-4%,-18%
OCCC1CN(Cc2nc3c(s2)CCCC3)CCN1Cc1ccccc1 (centres undefined),11%,86%,35µM*,2%,0%
CCC(=O)n1nc(-c2ccco2)nc1SCc1ccccc1,-6%,-28%,8.9µM*,1%,12%
CCn1c(C)cc(/C=C2\NC(=O)N(CC(=O)Nc3cccc(C)c3)C2=O)c1C,-3%,-4%,-33%,3%,-4%
COc1ccc(CC(=O)Nc2sc3c(c2C#N)CC(C)(C)NC3(C)C)cc1OC,1%,-8%,89µM*,-19%,2%
O=[N+]([O-])c1ccccc1/C=N/N1CCN(Cc2ccccc2)CC1,28µM*,0%,12%,-10%,-15%
COC1=C(OC)C(=O)C(CCCCCCCCCCO)=C(C)C1=O,/,132%,?,5%,/
Cc1ccc(CNC(=O)CN2C(=O)CCc3cc(S(=O)(=O)N4CCCCC4)ccc32)cc1,/,/,4%,8%,/
O=C(CCN1C(=O)/C(=C/c2ccco2)SC1=S)Nc1ccc(O)cc1C(=O)O,?,-31%,?,?,0%
COc1cc(OC)c(NC(=O)Nc2nnc(N(C)C3CCCCC3)s2)cc1Cl,/,/,-4%,-9%,/
O=C(CN1CCN(Cc2ccccc2F)C1=O)NCc1ccco1,-4%,-3%,28µM*,2%,-2%
SMILES,AMA1 RON2 block,AmpC inh no detg,Sm TGR inh,AmpC inh detg,RE007 growth inh
COc1ccc(Oc2c(C)oc3cc(OC(=O)N(C)C)ccc3c2=O)cc1,-1%,2%,22µM*,3%,-2%
COc1ccc(NC(=O)CSc2ccc(-c3ccco3)nn2)cc1OC,-7%,-6%,45µM*,-1%,-16%
CC1CN(c2ccccc2)c2nc3c(c(=O)[nH]c(=O)n3C)n2C1 (centres undefined),-3%,-14%,89µM*,1%,4%
CCn1nc(C)cc1C(=O)OCC(=O)c1ccc(Cl)cc1,-11%,10%,0%,-10%,-5%
Cc1ccc(NC(=O)CN2C(=O)N/C(=C/c3ccc(C)o3)C2=O)cc1,-1%,84%,35µM*,-9%,14%
CCc1ccc(S(=O)(=O)c2nnn3c2nc(NC(C)C)c2cc(Cl)ccc23)cc1,/,/,1%,4%,/
Cc1ccc(Cl)cc1NC(=O)CN1C(=O)CSc2ccc(S(=O)(=O)N3CCCC3)cc21,/,/,-2%,5%,/
Cc1ccccc1-c1ncnn1-c1sc2c(c1C#N)CCCCC2,/,/,4%,9%,/
CC1=C(C(=O)N2CCN(c3ccc(Cl)cc3)CC2)C2(CCC(C)CC2)OC1=O (centres undefined),/,/,-16%,?,/
COc1ccc(C)cc1NS(=O)(=O)c1c(C(=O)N2CCCCCC2)c(C)n(C)c1C,/,/,5.6µM*,-5%,/
O=C(CC1C(=O)NCCN1Cc1ccoc1)NCc1cccc(OC(F)(F)F)c1 (centres undefined),4%,38%,25µM*,5%,-4%
O=C(CSc1ccc(-c2ccco2)nn1)Nc1ccccc1,-2%,-27%,7.1µM*,1%,8%
Cc1cc2oc(C(=O)Nc3ccc(S(=O)(=O)N4CCCCCC4)cc3)cc(=O)c2cc1C,/,/,1%,6%,/
CCc1ccc(S(=O)(=O)c2nnn3c2nc(NC2CCCC2)c2sccc23)cc1,/,/,-1%,14%,/
CCN(CC(=O)NCc1cccs1)C(=O)c1ccc([N+](=O)[O-])o1,-3%,-14%,45µM*,?,-1%
O=c1c(-c2c(O)cc(O)c3c(=O)cc(-c4ccc(O)cc4)oc23)c(-c2ccc(O)cc2)oc2cc(O)cc(O)c12,-30%,20µM*,58%,2%,14%
CC1=C(C)C(=O)C(CCCCC#CCCCC#CCO)=C(C)C1=O,-28%,23%,8.9µM*,-11%,-7%
COC(=O)c1cc(=O)n(-c2ccccc2)c(=Nc2ccccc2)s1,-19%,-9%,40µM*,?,0%
Cc1cc(C)nc(SSc2nc(C)cc(C)n2)n1,13%,?,-17%,79µM*,3%
CCOC(=O)c1oc2ccccc2c1NC(=O)c1ccc(Cl)s1,2%,7.1µM*,4%,?,-19%
COc1ccc(CNC(=O)CCCc2nnc3n(CCC(C)C)c(=O)c4sccc4n23)cc1,/,/,8%,18%,/
CN(CC(=O)Nc1ccc(Br)cc1)S(=O)(=O)c1cccc2nsnc12,/,/,-3%,0%,/

# Assay outcomes from PubChem.
